Most compounds without a hit are left out; they make up all but 9.4% or so of the library.
HTT aggregate – reduces HttQ103-GFP aggregates in PC12 cells; PC12 HttQ103-GFP aggregates, Acumen cytometry, 40 h; Potency, µM (top dose mostly 46.1 µM), usual class: inhibitors; 1.1% of 220,000 active; note: nearly all actives have a fitted effect of over 60% in size
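Steps: seed 1500 PC12 HTTQ103-GFP cells/well; add tebufenozide, 100 nM final; add compound titration; add ATPLite reagent; quantify GFP aggregates by laser scanning cytometry.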
ALDH1A1 inh – ALDH1A1 (human) enzyme inhibition. 7.3% of 220,000 active. Purified ALDH1A1, NADH fluorescence, propionaldehyde substrate. AID 1030. Potency, µM (highest dose often 75.3 µM), usual class: inhibitors; active = well fitted inhibition curve with a large enough effect, not every such curve was filed as active; inconclusive = small, poorly fitted or top-dose-only effect, or another doubt; inactive = no such curve, though single readings can be large or run the other way
HPGD block – HPGD (human) dehydrogenase inhibition; P15428; 4.3% of 150,000 active; purified HPGD, NADH fluorescence kinetic, PGE2 substrate; Potency, µM, hits mostly inhibitors; active = well fitted inhibition curve with a large enough effect, not every such curve was filed as active; inconclusive = small, poorly fitted or top-dose-only effect, or another doubt; inactive = no such curve, though single readings can be large or run the other way
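20 nM HPGD preincubated 15 min at room temperature with compound in 50 mM Tris-HCl pH 8, 0.01% Tween 20. Started with 1 mM NAD+ and 30 uM prostaglandin E2; NADH fluorescence (360/450 nm) read 5 times over 30-s intervals, last minus first.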
HTT cytoprotect – protects HTT-Q103 PC12 cells, measured by ATP; PC12 HTT-Q103 induced, cytoprotection, ATP luminescence, 40 h; Potency, µM (highest dose often 56.4 µM), actives largely listed as activators; 0.14% of 230,000 active; AID 1471; note: nearly all actives have a fitted effect of over 45% in size
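PC12 cells with ecdysone-inducible HTT exon 1 Q103-GFP, induced with 100 nM tebufenozide and co-treated with library compounds in a dose series (1536-well, 1500 cells/well). Cytoprotection read as ATP content by ATPlite luminescence.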
IMPase Li inh – IMPase inhibition in cells with lithium potentiation; CHO-M1 cells, IP1 TR-FRET (IP-One), carbachol + lithium; Potency, µM (doses to about 59.4 µM), actives largely listed as inhibitors; 0.35% of 210,000 active; AID 1457;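 note: IP1 builds up when IMPase is blocked and the TR-FRET signal falls; nearly all actives have a fitted effect of over 50% in size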
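CHO cells stably expressing M1 receptor (2000/well, cultured 16–30 h) treated 30 min at 37C with compound plus low lithium. Cytosolic IP1 by TR-FRET (665/620 ratio and 620 channel) after 10 min lysis; AC50 by Hill fit.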
IMPase inh – IMPase inhibition in cells; CHO-M1 cells, IP1 accumulation, HTRF TR-FRET ratio; inhibition (IP1 accumulation), % at 46.1 µM; 120,000 tested, under 10 active; active = well fitted curve in the direction sought with a large enough effect in the signal ratio, not every such curve was filed as active; inconclusive = small, poorly fitted or top-dose-only effect, or a change in a side signal; inactive = no such curve, though single readings can be large or run the other way; the % refers to the signal ratio;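 note: cells stimulated with carbachol in lithium chloride buffer; higher means more IMPase inhibition seen as more IP1 and lower FRET ratio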
Target sequence (P97697 whole entry, looked up): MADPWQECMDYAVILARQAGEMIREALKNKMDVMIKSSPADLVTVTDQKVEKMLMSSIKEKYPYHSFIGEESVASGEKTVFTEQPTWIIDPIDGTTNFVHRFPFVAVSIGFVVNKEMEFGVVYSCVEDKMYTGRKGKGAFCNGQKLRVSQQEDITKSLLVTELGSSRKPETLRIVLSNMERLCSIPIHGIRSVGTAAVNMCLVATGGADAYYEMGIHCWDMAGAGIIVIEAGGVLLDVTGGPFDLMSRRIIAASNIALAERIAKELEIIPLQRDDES
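In this qHTS, compounds (final up to 46 uM) act on CHO-M1 cells that are then activated through the M1 receptor with carbachol, in pH 7.4 buffer containing 50 mM LiCl, for 30 min. IP1 accumulation is quantified by the IP-One immunoassay.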
Of the large screens only hits and unclear results are named; the others gave an inactive call. Unless noted, calls come from the whole dose curve; as a rule, active = well fitted curve in the direction sought with a large enough effect; inconclusive = small, poorly fitted or top-dose-only effect, or another doubt; inactive = no such curve, though single readings can be large; an effect the other way counts as inactive or inconclusive.

COc1cc(OC)c(CNC2CCCCCC2)cc1Br	ALDH1A1 inh 7.9µM (no result: HPGD block, IMPase inh)
CC(C)c1ccc(C2CC(=O)N3CN(C)CSC3=C2C#N)cc1 (centres undefined)	ALDH1A1 inh 3.5µM, HPGD block 14µM
S=C(Nc1ccccc1Cl)Nc1ccc(Cl)cc1Cl	ALDH1A1 inh inconclusive
NC(=O)c1cc[n+](CC(=O)c2ccc(NC(=O)c3ccccc3)cc2)cc1	ALDH1A1 inh 4.5µM (no result: HPGD block, IMPase inh)
C[C@@]12CCC(=O)C=C1CC[C@H]1[C@@H]2[C@@H](O)C[C@]2(C)[C@@H]1CC[C@@]2(O)C(=O)COC(=O)C1CCCC1	none (no result: HTT aggregate, ALDH1A1 inh, HPGD block, IMPase Li inh, IMPase inh)
CCOC(=O)c1c(C)n(-c2ccc(C)cc2)c2c(C(C(C)=O)C(=O)O)c(Br)c(O)c(O)c12 (centres undefined)	HTT aggregate 12.6µM, ALDH1A1 inh inconclusive, HPGD block 17.8µM, HTT cytoprotect inconclusive
CC(=O)Nc1ccc(NC(=O)CN(c2cc(Cl)ccc2Cl)S(C)(=O)=O)cc1	HTT aggregate 32µM (no result: HPGD block, IMPase inh)
CNC(=O)c1c(N)sc2c1CCCCC2	ALDH1A1 inh 25µM, HPGD block 32µM
O=C1OC(O)C(C(Cl)Cl)=C1Cl (centres undefined)	ALDH1A1 inh 20µM (no result: HTT aggregate, IMPase inh)
COc1ccc(NC(=O)C(Cc2c[nH]c3ccccc23)NC(=O)OC(C)(C)C)cc1 (centres undefined)	none (no result: HTT aggregate, ALDH1A1 inh, HPGD block, HTT cytoprotect, IMPase Li inh)
Oc1ccc(Cc2nccc3cc(O)c(O)cc23)cc1O	none (no result: HTT aggregate, IMPase inh)
Cc1cccc(C(=O)c2c(N)sc3c2CCC(C)C3)c1 (centres undefined)	HTT aggregate inconclusive, ALDH1A1 inh 7.9µM (no result: HPGD block, IMPase Li inh)

Source: PubChem
